Measured values: PubChem BioAssay (Tox21)
Results filed as inconclusive are left out. The source made the active and inactive calls. Unless noted, calls follow the shape of the dose curve; as a rule, active = well fitted curve in the direction sought with a large enough effect in the repeat runs; inconclusive = weak or mixed curves; inactive = no such curve, though single readings can be large; an effect the other way counts as inactive or inconclusive.

Key:
[1] = qHTS assay to identify small molecule antagonists of the estrogen receptor alpha (ER-alpha) signaling pathway using the BG1 cell line in the presence of 0.1 nM 17-beta-estradiol - cell viability counter screen (AID 1259241); also: nearly all actives have a fitted effect of over 40% in size
In short: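 Following 5 days in phenol red-free medium with charcoal-stripped serum, VM7Luc4E2 cells received test compounds alongside 0.1 nM 17beta-estradiol (final) at 37C for 22 hr. Live cells were then quantified via protease-substrate fluorescence.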

[2] = qHTS assay to identify small molecule antagonists of the androgen receptor (AR) signaling pathway using the MDA cell line in the presence of 0.5 nM R1881 - cell viability counter screen (AID 1259242); also: nearly all actives have a fitted effect of over 45% in size
In short: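 Concentration-response screen of compounds for toxicity in MDA-kb2 reporter cells: 16 hr at 37C with 0.5 nM R1881, endpoint live-cell protease fluorescence measured in the reporter wells.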

[3] = qHTS assay to identify small molecule HDAC inhibitors (AID 1259364);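 also: wild-type HCT-116 cells with endogenous class I/II HDAC activity; top concentration of the series differs between compounds; nearly all actives have a fitted effect of over 45% in size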
In short: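 Screening used wild-type human colon HCT-116 cells incubated overnight, dosed with compounds for 2 hours, and assayed with a homogeneous luminogenic HDAC I/II reagent for 30 minutes at room temperature.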

[4] = qHTS assay to identify small molecule HDAC inhibitors - cell viability counter screen (AID 1259365); also: series mostly up to about 92 µM; nearly all actives have a fitted effect of over 50% in size
In short: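 HCT-116 wild-type, overnight attachment; 2hr drug exposure, 37C; CellTiter-Glo luminescent ATP readout after 30min RT.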

[5] = qHTS assay to identify small molecule agonists of the sonic hedgehog signaling (Shh) pathway - cell viability counter screen (AID 1259366); also: nearly all actives have a fitted effect of over 50% in size
In short: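 Compounds in DMSO were pin-transferred onto 3T3 Gli1-Luc cells that had settled 4hr; plates then stood 24hr at 37C and 5% CO2. One hour before the end, CellTiter-Fluor was added and fluorescence recorded.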

[6] = qHTS assay to identify small molecule antagonists of the sonic hedgehog signaling (Shh) pathway - cell viability counter screen (AID 1259367); also: nearly all actives have a fitted effect of over 55% in size
In short: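 Viability was read by CellTiter-Fluor fluorescence in the same wells, reagent added 23 hr into compound treatment and incubated 1 hr at 37C. The 3T3 Gli1-Luc reporter cells (2,000/well) received conditioned medium after compound and ran 24 hr.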

[7] = qHTS assay to identify small molecule agonists of the sonic hedgehog signaling (Shh) pathway (AID 1259368; calls by dose curve;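 also: NIH/3T3-derived 3T3Gli1-Luc cells carrying a stable Gli1-driven firefly luciferase reporter; series mostly up to about 92 µM; nearly all actives have a fitted effect of over 15% in size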)
In short: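 Hedgehog pathway agonism scored by increased firefly luciferase luminescence in 3T3Gli1-Luc cells treated 24 hr at 37 C; detection used a 30 min room-temperature reagent incubation.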

Measured: Potency

C=CC(=O)OC
inactive: all assays above

CC(C)=CCOc1c2occc2cc2ccc(=O)oc12
inactive: all assays above

O=Cc1ccc(Cl)cc1Cl
not listed: [3]
inactive: all other assays above

O=C1C(=O)c2cccc3cccc1c23
not listed: [6]
inactive: all other assays above
